ChEMBL document CHEMBL1961873, “Compounds: GSK PKIS; Assays: Nanosyn kinase panel” (2012)

What was measured:
[1] = target: T1, Tyrosine-protein kinase receptor TYRO3 (Homo sapiens) (UniProt Q06418); details: at 1 µM
T1 sequence (whole entry): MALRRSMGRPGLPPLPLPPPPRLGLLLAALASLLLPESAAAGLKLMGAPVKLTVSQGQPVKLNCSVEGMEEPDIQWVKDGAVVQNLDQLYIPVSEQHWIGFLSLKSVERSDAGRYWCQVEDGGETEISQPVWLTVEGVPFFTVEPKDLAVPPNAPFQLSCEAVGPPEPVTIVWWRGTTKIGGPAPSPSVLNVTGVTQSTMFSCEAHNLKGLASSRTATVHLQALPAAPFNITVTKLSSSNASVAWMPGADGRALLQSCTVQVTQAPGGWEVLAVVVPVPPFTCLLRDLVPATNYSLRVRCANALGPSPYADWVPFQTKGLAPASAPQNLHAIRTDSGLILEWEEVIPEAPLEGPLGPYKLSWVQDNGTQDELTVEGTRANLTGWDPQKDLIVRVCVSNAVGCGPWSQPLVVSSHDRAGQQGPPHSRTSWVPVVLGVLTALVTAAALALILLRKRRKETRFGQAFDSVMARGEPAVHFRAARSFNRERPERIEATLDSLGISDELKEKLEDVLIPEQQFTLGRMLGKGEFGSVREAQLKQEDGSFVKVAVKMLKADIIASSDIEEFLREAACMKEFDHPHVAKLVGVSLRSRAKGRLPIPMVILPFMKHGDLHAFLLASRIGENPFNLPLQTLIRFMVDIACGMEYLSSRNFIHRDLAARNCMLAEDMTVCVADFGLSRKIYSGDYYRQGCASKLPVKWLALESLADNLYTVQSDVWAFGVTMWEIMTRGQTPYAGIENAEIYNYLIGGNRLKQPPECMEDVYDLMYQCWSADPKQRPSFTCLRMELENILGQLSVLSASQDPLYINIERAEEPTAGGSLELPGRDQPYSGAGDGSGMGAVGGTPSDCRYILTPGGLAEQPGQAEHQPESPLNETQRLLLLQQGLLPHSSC

[2] = target: Tyrosine-protein kinase Yes (Homo sapiens) (UniProt P07947); details: at 0.1 µM
[3] = target: Tyrosine-protein kinase Yes (Homo sapiens) (UniProt P07947); details: at 1 µM
[4] = target: T2, Tyrosine-protein kinase ZAP-70 (Homo sapiens) (UniProt P43403); details: at 0.1 µM
T2 sequence (whole entry): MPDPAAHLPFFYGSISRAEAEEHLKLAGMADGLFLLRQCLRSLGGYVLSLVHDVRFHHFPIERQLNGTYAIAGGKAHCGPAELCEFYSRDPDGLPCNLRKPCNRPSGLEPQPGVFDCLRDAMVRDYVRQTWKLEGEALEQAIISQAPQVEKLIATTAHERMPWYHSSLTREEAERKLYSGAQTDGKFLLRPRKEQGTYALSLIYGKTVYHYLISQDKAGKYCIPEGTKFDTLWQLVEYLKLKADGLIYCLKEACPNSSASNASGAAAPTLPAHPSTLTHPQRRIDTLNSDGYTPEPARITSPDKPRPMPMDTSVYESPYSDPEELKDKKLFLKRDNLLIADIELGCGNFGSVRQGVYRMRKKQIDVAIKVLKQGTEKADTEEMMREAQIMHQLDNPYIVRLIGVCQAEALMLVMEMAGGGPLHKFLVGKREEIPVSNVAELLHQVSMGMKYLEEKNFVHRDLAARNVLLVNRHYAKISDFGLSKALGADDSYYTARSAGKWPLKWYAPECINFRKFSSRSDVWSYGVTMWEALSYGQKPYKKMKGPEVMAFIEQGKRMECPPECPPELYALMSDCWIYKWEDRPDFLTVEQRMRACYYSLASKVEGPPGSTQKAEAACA

[5] = target: T2, Tyrosine-protein kinase ZAP-70 (Homo sapiens); details: at 1 µM
[6] = target: Serine/threonine-protein kinase B-raf (Homo sapiens) (UniProt P15056); details: at 0.1 µM
[7] = target: Serine/threonine-protein kinase B-raf (Homo sapiens) (UniProt P15056); details: at 1 µM
[8] = tested on: Serine/threonine-protein kinase B-raf (Homo sapiens), P15056 [V600E]; details: at 0.1 µM
[9] = tested on: Serine/threonine-protein kinase B-raf (Homo sapiens), P15056 [V600E]; details: at 1 µM
[10] = target: RAF proto-oncogene serine/threonine-protein kinase (Homo sapiens) (UniProt P04049); details: at 0.1 µM
[11] = target: RAF proto-oncogene serine/threonine-protein kinase (Homo sapiens) (UniProt P04049); details: at 1 µM
[12] = target: T3, Interleukin-1 receptor-associated kinase 4 (Homo sapiens) (UniProt Q9NWZ3); details: at 0.1 µM
T3 sequence (whole entry): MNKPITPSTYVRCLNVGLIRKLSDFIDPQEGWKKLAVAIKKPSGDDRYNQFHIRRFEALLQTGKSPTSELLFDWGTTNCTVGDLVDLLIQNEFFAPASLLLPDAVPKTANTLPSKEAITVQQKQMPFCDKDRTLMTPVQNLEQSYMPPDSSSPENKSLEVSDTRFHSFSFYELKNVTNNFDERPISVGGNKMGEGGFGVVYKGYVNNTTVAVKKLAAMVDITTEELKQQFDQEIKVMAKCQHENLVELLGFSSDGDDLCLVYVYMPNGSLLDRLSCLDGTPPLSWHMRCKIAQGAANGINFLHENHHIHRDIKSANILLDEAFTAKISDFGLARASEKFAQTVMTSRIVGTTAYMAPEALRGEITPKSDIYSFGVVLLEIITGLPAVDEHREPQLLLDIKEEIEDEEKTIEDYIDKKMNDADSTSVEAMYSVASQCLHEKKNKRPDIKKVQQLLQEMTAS

[13] = target: T3, Interleukin-1 receptor-associated kinase 4 (Homo sapiens); details: at 1 µM
[14] = target: Leucine-rich repeat serine/threonine-protein kinase 2 (Homo sapiens) (UniProt Q5S007); details: at 0.1 µM
[15] = target: Leucine-rich repeat serine/threonine-protein kinase 2 (Homo sapiens) (UniProt Q5S007); details: at 1 µM
[16] = tested on: Leucine-rich repeat serine/threonine-protein kinase 2 (Homo sapiens), Q5S007 [G2019S]; details: at 0.1 µM
[17] = tested on: Leucine-rich repeat serine/threonine-protein kinase 2 (Homo sapiens), Q5S007 [G2019S]; details: at 1 µM

Sequence of Serine/threonine-protein kinase B-raf (Homo sapiens) (P15056 whole entry): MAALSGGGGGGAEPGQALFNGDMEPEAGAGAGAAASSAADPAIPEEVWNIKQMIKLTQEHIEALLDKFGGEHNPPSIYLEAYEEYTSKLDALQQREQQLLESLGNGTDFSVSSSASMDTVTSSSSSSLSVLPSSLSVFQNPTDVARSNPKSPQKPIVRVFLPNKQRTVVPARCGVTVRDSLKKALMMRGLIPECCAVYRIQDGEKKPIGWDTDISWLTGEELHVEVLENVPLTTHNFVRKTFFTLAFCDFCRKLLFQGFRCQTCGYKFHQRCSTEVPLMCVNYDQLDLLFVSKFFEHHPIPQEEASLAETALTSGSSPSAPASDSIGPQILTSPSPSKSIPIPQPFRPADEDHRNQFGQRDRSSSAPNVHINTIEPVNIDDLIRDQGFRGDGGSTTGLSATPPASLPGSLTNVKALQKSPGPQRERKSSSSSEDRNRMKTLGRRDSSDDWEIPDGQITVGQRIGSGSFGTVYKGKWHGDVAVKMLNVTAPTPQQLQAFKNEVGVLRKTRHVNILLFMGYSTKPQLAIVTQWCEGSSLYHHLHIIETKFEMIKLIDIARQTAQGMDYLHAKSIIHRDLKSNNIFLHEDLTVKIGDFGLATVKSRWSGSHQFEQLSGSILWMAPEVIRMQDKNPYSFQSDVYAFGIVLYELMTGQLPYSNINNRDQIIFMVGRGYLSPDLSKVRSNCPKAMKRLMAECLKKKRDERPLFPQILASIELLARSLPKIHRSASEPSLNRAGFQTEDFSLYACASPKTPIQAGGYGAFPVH
Sequence of RAF proto-oncogene serine/threonine-protein kinase (Homo sapiens) (P04049 whole entry): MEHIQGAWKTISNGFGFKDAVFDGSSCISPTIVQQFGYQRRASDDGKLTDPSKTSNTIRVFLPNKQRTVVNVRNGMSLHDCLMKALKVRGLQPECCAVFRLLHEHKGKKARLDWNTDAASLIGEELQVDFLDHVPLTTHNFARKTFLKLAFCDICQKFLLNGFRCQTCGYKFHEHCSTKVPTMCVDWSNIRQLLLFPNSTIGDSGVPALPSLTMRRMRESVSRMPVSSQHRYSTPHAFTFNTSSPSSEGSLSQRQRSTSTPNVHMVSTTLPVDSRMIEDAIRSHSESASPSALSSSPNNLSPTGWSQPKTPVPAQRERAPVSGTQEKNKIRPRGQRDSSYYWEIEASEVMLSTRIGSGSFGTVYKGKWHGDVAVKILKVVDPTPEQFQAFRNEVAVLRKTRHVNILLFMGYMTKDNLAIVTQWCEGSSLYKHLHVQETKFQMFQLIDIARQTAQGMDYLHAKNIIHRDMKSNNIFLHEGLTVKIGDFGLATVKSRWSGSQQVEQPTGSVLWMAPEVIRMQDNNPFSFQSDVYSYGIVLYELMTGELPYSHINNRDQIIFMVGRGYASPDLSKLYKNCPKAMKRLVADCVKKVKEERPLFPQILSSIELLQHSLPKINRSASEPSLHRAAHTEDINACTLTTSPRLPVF
Sequence of Serine/threonine-protein kinase B-raf (Homo sapiens), P15056 [V600E] (P15056 whole entry V600E): as the sequence (P15056 whole entry) above, with V600E counted along it
Sequence of Leucine-rich repeat serine/threonine-protein kinase 2 (Homo sapiens), Q5S007 [G2019S] (Q5S007 whole entry G2019S): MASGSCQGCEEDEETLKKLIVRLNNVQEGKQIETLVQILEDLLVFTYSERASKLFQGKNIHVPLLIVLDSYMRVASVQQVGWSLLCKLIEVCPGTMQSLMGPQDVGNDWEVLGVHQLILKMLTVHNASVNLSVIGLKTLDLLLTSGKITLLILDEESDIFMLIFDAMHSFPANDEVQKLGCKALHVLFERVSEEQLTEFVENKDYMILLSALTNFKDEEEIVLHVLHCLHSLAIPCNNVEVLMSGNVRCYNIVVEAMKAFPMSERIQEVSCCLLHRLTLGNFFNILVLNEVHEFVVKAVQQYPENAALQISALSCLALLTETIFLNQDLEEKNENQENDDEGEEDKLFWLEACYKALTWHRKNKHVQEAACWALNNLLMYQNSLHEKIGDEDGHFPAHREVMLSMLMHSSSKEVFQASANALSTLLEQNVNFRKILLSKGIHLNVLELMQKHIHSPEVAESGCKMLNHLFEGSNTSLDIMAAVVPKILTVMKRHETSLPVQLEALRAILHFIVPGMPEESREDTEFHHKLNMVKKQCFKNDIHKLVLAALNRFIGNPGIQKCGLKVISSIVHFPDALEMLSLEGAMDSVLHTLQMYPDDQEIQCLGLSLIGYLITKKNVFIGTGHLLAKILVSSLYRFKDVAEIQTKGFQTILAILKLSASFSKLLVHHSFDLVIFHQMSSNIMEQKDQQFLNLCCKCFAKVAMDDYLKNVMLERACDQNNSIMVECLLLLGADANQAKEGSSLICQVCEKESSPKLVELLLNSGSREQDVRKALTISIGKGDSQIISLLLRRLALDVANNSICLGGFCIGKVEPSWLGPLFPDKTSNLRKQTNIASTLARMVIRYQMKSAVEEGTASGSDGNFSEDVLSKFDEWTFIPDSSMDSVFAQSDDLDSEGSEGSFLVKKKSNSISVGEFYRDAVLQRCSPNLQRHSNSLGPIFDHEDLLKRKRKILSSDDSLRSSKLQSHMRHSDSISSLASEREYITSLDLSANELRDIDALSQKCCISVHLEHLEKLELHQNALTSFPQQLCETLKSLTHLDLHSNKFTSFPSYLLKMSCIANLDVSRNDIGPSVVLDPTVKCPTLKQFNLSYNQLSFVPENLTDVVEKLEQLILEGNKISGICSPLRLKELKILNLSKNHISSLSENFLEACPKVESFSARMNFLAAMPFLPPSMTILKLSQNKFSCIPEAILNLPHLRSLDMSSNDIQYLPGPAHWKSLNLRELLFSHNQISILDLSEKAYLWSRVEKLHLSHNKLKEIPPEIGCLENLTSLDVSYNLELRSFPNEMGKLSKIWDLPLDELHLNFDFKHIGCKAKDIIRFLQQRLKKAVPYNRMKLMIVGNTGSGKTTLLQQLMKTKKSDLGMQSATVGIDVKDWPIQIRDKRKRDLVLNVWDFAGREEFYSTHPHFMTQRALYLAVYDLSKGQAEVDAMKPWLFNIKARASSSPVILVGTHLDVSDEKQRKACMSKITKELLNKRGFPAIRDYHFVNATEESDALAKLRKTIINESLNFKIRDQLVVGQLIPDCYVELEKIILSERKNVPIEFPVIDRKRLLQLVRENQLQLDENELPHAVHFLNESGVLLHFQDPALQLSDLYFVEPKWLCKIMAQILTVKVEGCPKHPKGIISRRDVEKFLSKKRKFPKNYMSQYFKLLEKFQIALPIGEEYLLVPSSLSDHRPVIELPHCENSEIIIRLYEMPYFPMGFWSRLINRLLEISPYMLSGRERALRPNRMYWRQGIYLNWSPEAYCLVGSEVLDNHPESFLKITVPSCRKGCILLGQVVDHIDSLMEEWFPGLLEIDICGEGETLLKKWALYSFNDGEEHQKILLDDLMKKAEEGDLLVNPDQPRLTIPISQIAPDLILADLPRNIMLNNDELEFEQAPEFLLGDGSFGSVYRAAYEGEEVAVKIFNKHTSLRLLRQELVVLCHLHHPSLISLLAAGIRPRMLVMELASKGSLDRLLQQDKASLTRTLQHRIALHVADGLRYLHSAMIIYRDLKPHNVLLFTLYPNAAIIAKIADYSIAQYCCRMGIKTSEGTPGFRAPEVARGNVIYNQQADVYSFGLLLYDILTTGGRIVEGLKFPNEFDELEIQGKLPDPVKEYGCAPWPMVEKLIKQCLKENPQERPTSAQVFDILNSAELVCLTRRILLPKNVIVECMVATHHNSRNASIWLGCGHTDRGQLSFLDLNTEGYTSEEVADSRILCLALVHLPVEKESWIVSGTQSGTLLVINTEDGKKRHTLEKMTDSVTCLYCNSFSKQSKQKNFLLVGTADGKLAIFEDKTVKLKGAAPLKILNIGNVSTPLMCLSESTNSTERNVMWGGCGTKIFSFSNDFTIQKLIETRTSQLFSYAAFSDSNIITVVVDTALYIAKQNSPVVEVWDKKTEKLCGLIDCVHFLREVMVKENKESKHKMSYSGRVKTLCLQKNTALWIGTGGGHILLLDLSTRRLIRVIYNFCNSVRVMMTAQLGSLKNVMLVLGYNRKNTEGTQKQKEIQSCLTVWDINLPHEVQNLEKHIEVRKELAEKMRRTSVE
Sequence of Leucine-rich repeat serine/threonine-protein kinase 2 (Homo sapiens) (Q5S007 whole entry): as the sequence (Q5S007 whole entry G2019S) above, with S2019G counted along it
Sequence of Tyrosine-protein kinase Yes (Homo sapiens) (P07947 2-543 limits assumed): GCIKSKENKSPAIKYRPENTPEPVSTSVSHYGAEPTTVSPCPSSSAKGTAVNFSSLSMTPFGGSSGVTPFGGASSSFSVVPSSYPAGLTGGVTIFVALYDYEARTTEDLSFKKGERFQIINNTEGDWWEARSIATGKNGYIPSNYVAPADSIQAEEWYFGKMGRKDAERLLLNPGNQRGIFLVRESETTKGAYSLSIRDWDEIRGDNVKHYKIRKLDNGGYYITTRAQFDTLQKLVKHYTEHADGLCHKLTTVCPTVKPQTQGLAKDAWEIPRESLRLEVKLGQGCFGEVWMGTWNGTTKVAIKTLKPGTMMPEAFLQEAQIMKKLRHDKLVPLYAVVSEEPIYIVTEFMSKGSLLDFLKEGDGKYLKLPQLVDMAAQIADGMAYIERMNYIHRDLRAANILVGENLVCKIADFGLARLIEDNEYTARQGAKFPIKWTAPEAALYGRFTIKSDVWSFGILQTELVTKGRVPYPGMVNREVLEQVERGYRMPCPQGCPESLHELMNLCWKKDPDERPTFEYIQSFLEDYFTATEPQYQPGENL

| Compound | inhibition [1] | inhibition [2] | inhibition [3] | inhibition [4] | inhibition [5] | inhibition [6] | inhibition [7] | inhibition [8] | inhibition [9] | inhibition [10] | inhibition [11] | inhibition [12] | inhibition [13] | inhibition [14] | inhibition [15] | inhibition [16] | inhibition [17] |
| --- | --- | --- | --- | --- | --- | --- | --- | --- | --- | --- | --- | --- | --- | --- | --- | --- | --- |
| COc1cc(N2CCN(C(C)C)CC2)ccc1Nc1nc(Nc2ccc(F)cc2C(=O)NC[C@@H](O)CO)c2cc[nH]c2n1 | 5.76% | 1.99% | 12.3% | -0.52% | 5.52% | 6.98% | 5.88% | 7.48% | 4.83% | -2.46% | 2.01% | 3.02% | 2.5% | 10.5% | 14.5% | 48.9% | 55.5% |
| CCS(=O)(=O)c1ccc(OC)c(Nc2ncc(-c3ccccc3Cl)o2)c1 | 42.6% | 8.95% | 39.3% | 2.78% | -0.17% | 0.55% | 0.2% | 0.25% | 0.86% | 0.78% | -2.68% | -1.05% | 3.5% | 2.06% | 10.3% | 1.06% | 13.4% |
| CN(C)CCCNc1nccc(-c2c(-c3ccc(F)cc3)nn3cc(C(F)(F)F)ccc23)n1 | 1.35% | 0.79% | -0.45% | -2.33% | -4.78% | 2.11% | 2.24% | 2.52% | 2.19% | 3.17% | 0.11% | -2.77% | 1.66% | -2% | 1.95% | -0.33% | 2.73% |
| O=C(Nc1ccc(Oc2ccc3[nH]c(NC(=O)c4ccccc4)nc3c2)cc1)Nc1cc(C(F)(F)F)ccc1F | 16.8% | 1.01% | 7.23% | -1.74% | 1.65% | 4.48% | 33.4% | 5.24% | 42.7% | -3.16% | 17.9% | -1.64% | 2.09% | 13% | 18.4% | 6.22% | 36.1% |
| COC(=O)Nc1nc2ccc(Sc3ccc(NC(=O)Nc4cc(C(F)(F)F)ccc4F)cc3)cc2[nH]1 | 21.9% | -0.49% | 5.58% | 3.14% | -0.65% | 1.01% | 14.8% | -0.53% | 17.5% | -1.08% | 50% | -0.12% | 0.72% | 0.83% | 9.98% | 0.3% | 4.85% |
| NC(=O)c1cc(-c2ccc(F)cc2)cc(-c2ccncc2)c1N | 3.84% | 3.3% | 8.03% | 3.36% | 4.08% | 6.39% | 7.79% | 7.49% | 7.36% | 0.54% | 8.69% | 2.99% | 1.61% | 0.64% | 0.67% | 0.41% | 0.77% |
| CCN(CC)Cc1ccc(Nc2nccc(-c3cnn4ncccc34)n2)cc1 | 18.2% | 4.42% | 22.5% | -3.68% | -4.19% | 7.03% | 17.7% | 4.68% | 14% | 0.49% | 1.56% | 1.17% | 3.85% | -6.19% | 8.65% | 0.1% | 19% |
| C[C@@H](Oc1cc(-n2cnc3ccc(OC4CCN(C)CC4)cc32)sc1C(N)=O)c1ccccc1Cl | 4.84% | -0.81% | 3.04% | -2.84% | -1.32% | 5.72% | 7.68% | 4.5% | 3.24% | 2.09% | 0.92% | 1.54% | 3.69% | -3.8% | 6.57% | -1.8% | 13.5% |
